Screens as filed in PubChem BioAssay.
aSyn 5UTR act: Activators working through SNCA 5'UTR binding (MLPCN); alpha-synuclein 5'UTR reporter, activators screen; activity score, % (tested at 7.5 µM), hits read low; 7.1% of 300,000 active; in the data active means activity score below about -60%
An asterisk follows results filed as active. These entries were drawn from the full list.

`Fc1ccc(COc2cccc3cccnc23)cc1` gave aSyn 5UTR act -141*.
Screening COc1cc(-c2cc3nc4ccccc4n3c(N)c2C#N)cc(OC)c1OC returned aSyn 5UTR act 45.
For CCN1CCN(c2cc(C)c3cc(NC(=O)CCC(=O)N4CCN(c5ccccc5OC)CC4)ccc3n2)CC1 the results were aSyn 5UTR act -62*.
For COc1ccccc1C(=O)Nc1cccc(NC(=O)c2ccccc2OC)n1 the results were aSyn 5UTR act -112*.
For Cc1ccc(-n2nc(-c3ccc(N)cc3)cc2N)cc1 the results were aSyn 5UTR act -132*.
`COc1ccc(C2CC2C(=O)c2ccccn2)cc1` (stereo not drawn) gave aSyn 5UTR act -73*.
COc1cc(C(=O)Nc2nc3ccccc3s2)ccc1OCc1c(C)noc1C was read as aSyn 5UTR act -110*.
`Cc1ccc2nc(-c3ccc(NS(=O)(=O)c4ccc(F)c(F)c4)cc3)sc2c1` gave aSyn 5UTR act -124*.
`C/C(=N\Nc1ccc(C)c(Cl)c1)c1cccnc1` gave aSyn 5UTR act -105*.
COc1ccc(/C=C/C(=O)O/N=C(\N)c2ccccc2)cc1OC was read as aSyn 5UTR act -138*.
Screening Cc1cc(C)n(-c2nc3ccccc3c(=O)n2OCC(N)=O)n1 returned aSyn 5UTR act -63*.
`CCN(CC)c1ccc(C(=O)Nc2cccc(F)c2)cc1` gave aSyn 5UTR act -77*.
COc1cccc(-n2cnc3sc(-c4ccccc4)cc3c2=O)c1 was read as aSyn 5UTR act -184*.
O=C(Nc1ccc(-n2cc(Cl)cn2)cc1)c1ccncc1 was read as aSyn 5UTR act -92*.
`COc1ccccc1C(=O)N/C(N)=N/c1nc2ccccc2o1` gave aSyn 5UTR act -70*.
For Cc1nc2ccccc2c(=O)n1/N=C1\C(=O)N(C)c2ccccc21 the results were aSyn 5UTR act -83*.
For COc1ccc(N=c2oc3ccccc3cc2C(=O)Nc2ccccn2)cc1OC the results were aSyn 5UTR act -107*.
CC(C(=O)OCc1nnc(-c2ccccc2)o1)N1C(=O)C2CCCCC2C1=O (stereo not drawn) was read as aSyn 5UTR act -63*.
`CC(=O)c1c(C)[nH]c(C(=O)CSc2nnc3ccccn23)c1C` gave aSyn 5UTR act -85*.
`COc1ccc(CNc2cc(C)ccn2)cc1` gave aSyn 5UTR act -104*.
`CC(C)(C)c1ccc(-c2noc(-c3ccc4c(c3)CCO4)n2)cc1` gave aSyn 5UTR act -157*.
`Clc1cccc(CSc2ncn(-c3ccccc3)n2)c1` gave aSyn 5UTR act -67*.
For Cc1ccc(Cl)c(OCC(=O)Nc2cccnc2)c1 the results were aSyn 5UTR act -116*.
For CCN(CC)CCCN(C(=O)c1cccs1)c1nc(-c2ccc(OC)cc2)cs1 the results were aSyn 5UTR act -101*.
For O=C(CSC(=S)N1CCOCC1)Nc1nc(=O)c2ccccc2s1 the results were aSyn 5UTR act -85*.
Cc1ccc(C)c(/C=N/Nc2nc3ccccc3c(=O)n2O)c1 was read as aSyn 5UTR act -85*.
`O=C(N/N=C/c1ccc(Cl)cc1)Nc1ccccc1` gave aSyn 5UTR act -170*.
`CN(C)c1ccc(C(=O)/C=C/c2ccccc2)cc1` gave aSyn 5UTR act -159*.
CCOC(=O)N/C(N)=N/c1nc2ccccc2s1 was read as aSyn 5UTR act -116*.
`CCC1=[N+](CC(=O)c2ccc(C)cc2)CCn2cccc21` gave aSyn 5UTR act -123*.
O=C(Nc1ccccc1C(=O)NCCc1ccccc1)c1cnccn1 was read as aSyn 5UTR act -68*.
For COC(=O)[C@@H](C)NC(=O)c1ccc2oc(CCc3ccccc3)nc2c1 the results were aSyn 5UTR act -169*.
COc1ccc(C2CC(c3ccccc3)=NN2C(=O)c2cccs2)cc1 (stereo not drawn) was read as aSyn 5UTR act -92*.
`Cc1cc(NC(=O)CCl)n(-c2nc3ccccc3s2)n1` gave aSyn 5UTR act -77*.
`Cc1ccc(NC(=O)c2cc3c(s2)CCCC3)cc1` gave aSyn 5UTR act -193*.
`Cc1cccc(NC(=O)c2ccc(NCCO)c([N+](=O)[O-])c2)n1` gave aSyn 5UTR act -95*.
`O=C(NC(=S)NNC(=O)c1cnccn1)c1ccc(Cl)cc1` gave aSyn 5UTR act 61.
CC1CC2(C)Oc3ccccc3CC2C(C)C1CNCCCN(C)C (stereo not drawn) was read as aSyn 5UTR act 106.
`COC(=O)c1ccc(C(=O)NC2CCCc3c2cnn3-c2ccc(C)c(C)c2)cc1` (stereo not drawn) gave aSyn 5UTR act 104.
For CCOc1ccc(NC(=O)CN(c2ccc(OC)cc2)S(C)(=O)=O)cc1 the results were aSyn 5UTR act -138*.
Screening O=C(/C=C\c1ccccc1[N+](=O)[O-])Nc1ccccc1 returned aSyn 5UTR act -194*.
For COc1cc2c(cc1OC)C(C)N(C(=O)c1cc(C)on1)CC2 (stereo not drawn) the results were aSyn 5UTR act 97.
Screening CCCc1cc(=O)n2[nH]c(-c3ccc(Br)cc3)cc2n1 returned aSyn 5UTR act -87*.
